From PubChem BioAssay (NCI)
Compounds without any hit were thinned out: in the full panel of roughly 83,000, 20% have a hit.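 Testing used 96-well plates and a 48-hour single-concentration exposure. Example: -40 means 40% of the starting cells died.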 A number with no mark means an inactive call. Active and inactive are the calls of the source. The calls were made as follows: active = growth percent below 10; inactive = the rest.

Assays:
Test in all cases: NCI-60 one-dose screen, 48 h (100 = growth as untreated, 0 = no growth, -100 = all killed)
Details in all cases: 10 µM
SK-MEL-2 melanoma = test system: SK-MEL-2 melanoma
EKVX NSCLC = test system: EKVX NSCLC
UO-31 renal = test system: UO-31 renal
TK-10 renal = test system: TK-10 renal
ACHN renal = test system: ACHN renal
CAKI-1 renal = test system: CAKI-1 renal
A498 renal = test system: A498 renal
CCRF-CEM leukemia = test system: CCRF-CEM leukemia
MOLT-4 leukemia = test system: MOLT-4 leukemia

SMILES	growth (SK-MEL-2 melanoma)	growth (EKVX NSCLC)	growth (UO-31 renal)	growth (TK-10 renal)	growth (ACHN renal)	growth (CAKI-1 renal)	growth (A498 renal)	growth (CCRF-CEM leukemia)	growth (MOLT-4 leukemia)
C=C1C(=O)O[C@H]2[C@H]1CC/C(COC(=O)OCCCCCOC(=O)OC/C1=C/CC[C@@]3(C)O[C@H]3[C@H]3OC(=O)C(=C)[C@@H]3CC1)=C\CC[C@@]1(C)O[C@@H]21	-30% (active)	-4.3% (active)	-54.9% (active)	-87.6% (active)	-65.7% (active)	-68.5% (active)	-34.2% (active)	1.79% (active)	-7.49% (active)
CCCCCCCCCCCCc1ccc(C(=O)/C=C/C(=O)O)cc1	93.1%	99.9%	85.3%	68.7%	55.9%	91.1%	81.7%	-17.6% (active)	-15.1% (active)
CCOC(=O)[C@@H](Cc1ccccc1)NC(=O)c1[nH]c2ccc(Cl)cc2c(=O)c1C	89%	97.4%	84.7%	91.3%	95.6%	86.6%	143%	74.4%	93.3%
COC(=O)c1cnc2c(c1)Oc1ccc(Cl)cc1-c1cc(C)nn1-2	98.3%	71.2%	82.8%	95.4%	42.4%	57.8%	99.2%	121%	102%
